# Most compounds without a hit are left out; they make up all but 17% or so of the library.
# S2 tox = Viability Counterscreen for Primary qHTS for Inhibitors of ATXN expression | S2 cells (HEK-293 line with an ATXN2-luciferase reporter) viability, CellTiter-Fluor protease fluorescence, 24 h | Potency, µM (doses to about 56.7 µM), actives largely listed as cytotoxic | actives 0.49% (n = 400,000) | AID 651635, 2014; note: nearly all actives have a fitted effect of over 40% in size
# DT40 TDP1 CPT = qHTS for Inhibitors of human tyrosyl-DNA phosphodiesterase 1 (TDP1): qHTS in cells in presence of CPT. chicken DT40 Tdp1-/-;hTDP1 cells + 20 nM CPT, ATP luminescence, 48 h. AID 686979, 2013. actives 12% (n = 420,000). Potency, µM (titrated, usually from 46.2 µM), inactives show top-dose activity change, negative = growth inhibition, hits mostly inhibitors; note: % is set by controls: 0 for no effect and ±100 for the full control effect; nearly all actives have a fitted effect of over 55% in size
#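 Cell growth measured by CellTiter-Glo luminescence after a minimum 48 h, 37 C compound exposure with 20 nM CPT in Tdp1-knockout DT40 cells stably expressing hTDP1, seeded 400/well; qHTS titration format.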
# HepG2 viability = qHTS for Inhibitors of TGF-b: Cytotox Counterscreen. Potency, µM (titrated, usually from 46.1 µM), for inactives: at the top dose activity change, negative = cytotoxicity, hits mostly cytotoxic. actives 0.76% (n = 410,000). HepG2 CAGA-GFP viability, ATP luminescence, 18 h
#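 HepG2 CAGA-GFP cells (1000/well, DMEM with 1% FBS) received compound, then TGF-beta at 500 pg/mL final, and were incubated 18 hours at 37 degrees C. Viability was read by CellTiter-Glo luminescence. Media-only wells were set as complete cell-killing and DMSO as no toxicity.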
# DT40 TDP1 no CPT = qHTS for Inhibitors of human tyrosyl-DNA phosphodiesterase 1 (TDP1): qHTS in cells in absence of CPT. Potency, µM (top dose mostly 46.2 µM), for inactives: top-dose activity change, negative = growth inhibition, most hits filed as inhibitors. actives 15% (n = 420,000). DT40 Tdp1-/- hTDP1 cells, no CPT, ATP luminescence, 48 h. AID 686978, 2013; note: % is set by controls: 0 for no effect and ±100 for the full control effect; nearly all actives have a fitted effect of over 55% in size
#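 No-CPT arm: Tdp1-/-;hTDP1 DT40 cells (400/well) plus compounds, incubated ≥48 hr at 37 °C. Readout CellTiter-Glo luminescence.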
# TGFb SMAD3 inh = qHTS for Inhibitors of TGF-b | HepG2 CAGA-GFP TGF-b/SMAD3 reporter, GFP fluorescence, 18 h; TGF-beta stimulated, 500 pg/mL final | Potency, µM (highest dose often 46.1 µM), inactives show at the top dose activity, negative = inhibition, hits mostly inhibitors | actives 1.2% (n = 410,000); note: % is set by controls: 0 for no effect and ±100 for the full control effect; nearly all actives have a fitted effect of over 65% in size
#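 Inhibition was scored as loss of TGF-beta-induced (500 pg/mL final, 18 hours, 37 degrees C) GFP in HEPG2 cells carrying a CAGA-GFP reporter, in DMEM with 1% FBS. Well GFP was summed per cell; Activity was normalised to unstimulated and stimulated DMSO wells, then concentration-response fitting.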
# ATXN2 expr inh = Primary qHTS for Inhibitors of ATXN expression; actives 0.72% (n = 360,000); HEK-293 ATXN2-luciferase reporter, luminescence, 24 h; Potency, µM (series often up to 57 µM), for inactives: top-dose activity change, negative = inhibition, usual class: inhibitors; AID 1745845, 2022; note: % is set by controls: 0 for no effect and ±100 for the full control effect; nearly all actives have a fitted effect of over 55% in size
#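 qHTS (up to 57 uM final) was run with 24 h compound exposure of reporter cells at 37 °C. Each well was multiplexed: SteadyGlo luminescence measured ATXN2-luciferase expression after a fluorogenic Gly-Phe-AFC viability readout (25 uM final).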
# An asterisk follows results filed as active; i = inactive; ? = inconclusive; · = not tested or not shown; [ ] = dose if it differs, or a comment. Calls come from the whole dose curve; as a rule, active = well fitted curve in the direction sought with a large enough effect; inconclusive = small, poorly fitted or top-dose-only effect, or another doubt; inactive = no such curve, though single readings can be large; an effect the other way counts as inactive or inconclusive. Potency is the fitted concentration of half-maximal effect.
SMILES,S2 tox,DT40 TDP1 CPT,HepG2 viability,DT40 TDP1 no CPT,TGFb SMAD3 inh,ATXN2 expr inh
CCSc1nnc(NC(=O)C(CC)(C(F)(F)F)C(F)(F)F)s1,i,?,-29%,18µM*,?,-28%
COc1ccccc1N=Nc1nc(-c2ccccc2)c(-c2ccccc2)[nH]1,35µM*,18µM*,-43%,16µM*,?,-9%
COc1ccc(-c2nnc(SCc3ccc(C(=O)O)cc3)o2)cc1OC,i,-4%,-19%,-9%,-10%,·
COc1ncc2nc(-c3cc(F)cc(F)c3)c(=O)n(CCC#N)c2n1,·,-1%,·,-24%,·,·
Cc1ccccc1CNC(=O)C1CCN(c2nnc(C)c3c(C)n(-c4ccccc4)nc23)CC1,·,?,2%,?,0%,·
CN(C)C(=O)c1cc(C(=O)c2ccc(C(F)(F)F)cc2)c[nH]1,i,-26%,-11%,?,-11%,·
O=C(Cn1cncn1)c1ccc(F)cc1F,i,-15%,5%,3%,6%,12%
Cc1cccnc1CN1CCN(C(=O)c2cc(COc3ccc4ncccc4c3)on2)CC1,i,5.8µM*,-1%,7.3µM*,?,-35%
NS(=O)(=O)c1ccc(CCNC(=O)C2CC(=O)N(Cc3ccccc3Cl)C2)cc1 (stereo not given),i,-3%,0%,13%,-4%,-1%
CCC(=O)c1ccc(N2CCCCC2)c(F)c1,i,-2%,5%,16%,17%,5%
Cc1ccc(C(=O)Nc2ccc(-c3nc4ccccc4s3)c(O)c2)c(C)c1,·,10µM*,6%,?,5%,·
CCOC(=O)c1sc2nc(N3CCOCC3)c3c(c2c1N)CC(C(C)C)OC3 (stereo not given),i,8.2µM*,0%,-13%,-4%,-1%
Cc1cccc(-n2c(O)c(C=NC3CCS(=O)(=O)C3)c3ccccc3c2=O)c1C (stereo not given),i,5.2µM*,-52%,?,0%,-4%
Cc1ccc(N=C2NC(=O)/C(=C/C=C/c3ccco3)S2)cc1,?,?,-1%,23µM*,?,27%
O=C(NC1CCCCC1)C(c1cccnc1)N(C(=O)CCl)c1ccc(F)cc1 (stereo not given),6.3µM*,0.52µM*,-76%,0.58µM*,?,4µM*
Cc1ccc(NC(=O)C2=C(c3ccccc3)S(=O)(=O)CCS2(=O)=O)cc1,11µM*,0.46µM*,7.1µM*,0.58µM*,3.5µM*,?
O=C(CCn1c(=O)c2cccn2c2cccnc21)NCc1ccccc1Cl,·,-20%,0%,-26%,-30%,·
CC(C)CN1CCc2nc(N3CCN(C)CC3)ncc2C1,i,-13%,10%,-24%,11%,13%
CCc1cc(=O)oc2c3c(c(Cl)cc12)OCN(Cc1cccc(OC)c1)C3,·,-24%,1%,-19%,15%,5%
Cc1nc(SCC(=O)NCCc2ccccc2)c2oc3ccccc3c2n1,i,3%,-3%,-13%,4%,-13%
Cc1ccccc1C(=O)N1CCC2CC1c1cc(-c3ccc(F)cc3)ccc12 (stereo not given),i,?,-69%,18µM*,?,-25%
COc1ccc(N(C)S(=O)(=O)c2cccc(C(=O)NC3CCCC(C)C3C)c2)cc1 (stereo not given),i,?,4%,?,?,-1%
CCn1nnnc1SCC(=O)N1c2ccccc2Sc2ccccc21,i,?,-1%,?,-6%,3%
CC(=O)Nc1nc(-c2ccc3c(c2)CCN3C(=O)C2CC2)c(C)s1,i,1.5µM*,-12%,1.3µM*,-2%,18%
COc1ccccc1N1CCN(C2CCCCC2NS(=O)(=O)c2ccccc2)CC1 (stereo not given),i,21µM*,-16%,16µM*,6%,-20%
SMILES,S2 tox,DT40 TDP1 CPT,HepG2 viability,DT40 TDP1 no CPT,TGFb SMAD3 inh,ATXN2 expr inh
Cc1cccc(Cc2c(C)nc3c(-c4ccccc4)c(C)[nH]n3c2=O)c1,?,5.8µM*,-31%,3.7µM*,2.5µM*,13µM*
CCc1nc2ccc(C(=O)NCCCN(C)C)cn2c1N(C)CCCc1ccccc1,?,?,-79%,?,17%,?
O=C(COc1ccccc1)Nc1ccc2[nH]ncc2c1,i,5%,4%,?,4%,·
O=C(CSc1ncc(-c2ccccc2)[nH]1)Nc1cccc(Br)c1,i,23µM*,-59%,?,?,-15%
CC(C)c1ccc(NC(=O)c2cc(Br)ccc2Br)cc1,i,?,-20%,26µM*,-18%,·
CC1(C)CC(=O)C2=C(C1)OC(N)=C(C#N)C2C#Cc1ccccc1 (stereo not given),?,5.2µM*,-36%,4.6µM*,?,9%
Cc1c(NC(=O)CN2CCN(c3cccc(Cl)c3)CC2)c(=O)n(-c2ccccc2)n1C,i,?,-9%,?,-16%,-29%
O=C(Nc1cccc(C(F)(F)F)c1)c1cc(S(=O)(=O)N2CCCC2)c[nH]1,i,·,-24%,·,-9%,-11%
COc1ccc(NC(=O)c2cccc(S(=O)(=O)N3CCCCCC3)c2)cc1,i,?,-7%,15µM*,?,-25%
O=C(Nc1ccccc1)c1cc(C2CCCCN2C(=O)CCCc2ccccc2)on1 (stereo not given),i,?,-9%,?,17%,-12%
COc1ccc(CCNC(=O)c2c[nH]n3c(=O)c(Cc4ccccc4Cl)c(C)nc23)cc1OC,·,?,-42%,?,·,·
Cc1ccccc1Nc1c(-c2c[nH]c3ccccc23)nc2cccc(C)n12,i,?,-15%,?,-18%,35%
CCOc1cc(N2CCOCC2)c(OCC)cc1NC(=O)CN1CCCC1,i,10%,7%,-5%,3%,-7%
Cc1cc(C)cc(C(=O)C[n+]2cccc(Br)c2)c1,·,-11%,-29%,-7%,0%,·
COc1ccc(-c2cc(C(F)F)n3ncc(C(=O)n4ccnc4C)c3n2)cc1,?,15µM*,-3%,18µM*,-25%,-38%
